KB-V1 cytotox: KB-V1 MDR subline cytotoxicity | AID 1347076 | Potency, µM (series often up to 46.1 µM), most hits filed as cytotoxic | KB-V1 MDR cells viability, CellTiter-Glo, 72 h | actives 3.4% (n = 400,000); note: nearly all actives have a fitted effect of over 60% in size
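Following 72 h at 37 degrees C with compound, KB-V1 cell viability was read by CellTiter-Glo luminescence, medium being phenol-red-free DMEM plus 10% FBS; concentration-response parameters came from normalized, curve-fitted qHTS data.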
HT1080NT lethal: kills 2HG-producing HT-1080-NT fibrosarcoma cells. actives 1.6% (n = 360,000). Potency, µM (series often up to 46.1 µM), without a hit: at the top dose activity, negative = less viability, most hits filed as cytotoxic. HT-1080-NT fibrosarcoma viability, CellTiter-Glo ATP luminescence, 48 h;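 note: NT is the 2HG producing partner of a matched IDH1 knockdown line; 0% = DMSO-treated cells and -100% = media-only wells without cells; nearly all actives have a fitted effect of over 55% in size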
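Fibrosarcoma NT cells, 750 per well in 5% FBS RPMI, were exposed to compound for 48 hours. Viability: CellTiter-Glo luminescence.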
HT1080 IDH1KD tx: toxicity to HT-1080 IDH1 knockdown cells (counter line); AID 686971; actives 2% (n = 360,000); HT-1080 IDH1 knockdown viability, ATP luminescence, 48 h; Potency, µM (top dose mostly 46.1 µM), inactives show at the highest dose activity, negative = toxicity, hits mostly cytotoxic;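 note: 0% = DMSO wells and -100% = cell-free medium wells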
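% activity derives from luminescence (CellTiter-Glo), normalised to DMSO and no-cell wells. HT-1080-IDH1KD cells, 750/well, had 48 h compound exposure at 37 °C.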
KB-3-1 cytotox: KB-3-1 parental cell cytotoxicity. KB-3-1 viability, CellTiter-Glo ATP luminescence, 72 h. Potency, µM (doses to about 46.1 µM), usual class: cytotoxic. actives 1.4% (n = 400,000). AID 1347075; note: nearly all actives have a fitted effect of over 60% in size
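Cytotoxicity in the drug-sensitive parental line KB-3-1 was scored as loss of CellTiter-Glo luminescence following 72 h incubation with compound. Values come from curve fitting of normalized concentration-response data.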
Numbers without * were called inactive; i = inactive; ? = inconclusive; nt = not tested or not shown; ! = not active in a repeat. Rows were chosen to be rich in hits. Some 5.7% of all compounds tested hit in one or more screens of this group. Calls come from the whole dose curve; as a rule, active = well fitted curve in the direction sought with a large enough effect; inconclusive = small, poorly fitted or top-dose-only effect, or another doubt; inactive = no such curve, though single readings can be large; an effect the other way counts as inactive or inconclusive. Unless noted, % is set by controls: 0 for no effect and ±100 for the full control effect; potency is the fitted concentration of half-maximal effect.

SMILES	KB-V1 cytotox	HT1080NT lethal	HT1080 IDH1KD tx	KB-3-1 cytotox
O=c1c2ccccc2nc(/C=C/c2cccc3ccccc23)n1-c1ccc(F)cc1F	i	nt	nt	i
COc1cc(N(C)C)ccc1/C=C/c1ccnc2ccccc12	?	nt	nt	i
CC(=O)Nc1ccc(-c2ccnc3c2CC(C(=O)NCc2cccc(Cl)c2)O3)cc1 (stereo unspecified)	?	?	1.6µM*	3.3µM*
Cc1cc(C)n(-c2nc(NC(C)(C)C)nc(NC(C)(C)C)n2)n1	i	10%	4%	i
Cc1ccccc1Nc1nc(N)nc(COC(=O)c2cccc(S(=O)(=O)N(C)C)c2)n1	18µM*	6%	7%	i
Cc1ccc(COC(=O)c2ccc(-c3nnn(Cc4ccc(C)cc4)n3)cc2)cc1	i	nt	nt	i
O=C(CCl)Nc1cc2[nH]c(=O)[nH]c2cc1Br	15µM*	10µM*	6.5µM*	?
COC(=O)c1c(NC(=O)c2ccccc2C(=O)O)sc2c1CCC2	i	-18%	-15%	i
Cc1nc(SCC(=O)NCc2ccccc2)c2oc3ccccc3c2n1	i	0%	0%	i
COc1ccccc1C(=O)N1CCC(C(=O)c2ccc(F)cc2)CC1	9.2µM*	0%	-4%	i
CCN(C(=O)Cn1ncc2c(=O)oc3ccccc3c21)c1ccccc1F	i	nt	nt	i
Cc1ccc(C(=O)NCC(=O)N(C)CC(=O)Nc2ccccc2Br)s1	21µM*	4%	0%	i
CCCCCCn1c2c(c(=N)c3c1CCC3)CCC2	i	1.6µM*	1.6µM*	2.1µM*
CCS(=O)(=O)c1nc(S(=O)(=O)c2ccc(Cl)cc2)c(NCc2ccc(Cl)cc2)s1	i	nt	nt	i
Cc1oc2c(O)c(O)ccc2c(=O)c1-c1cnn(-c2ccccc2)c1	3.7µM*	?	?	i
O=C(c1ccccc1)N1CCCC(C(=O)N2CCCCCC2)C1 (stereo unspecified)	21µM*	-2%	-7%	i
O=C1CC(c2cc(Br)ccc2F)c2cc3c(cc2N1)CCC3 (stereo unspecified)	?	1.8µM*	1.3µM*	1.6µM*
Cc1ccc(/C(C#N)=C\c2ccc(N3CCOCC3)o2)cc1	i	4.5µM*	2µM*	i
Cc1ccc(Nc2cc(C)nc3nc(Cc4ccc(Cl)cc4)nn23)cc1	i	nt	nt	i
COc1ccc(NC(=O)c2cc(-c3ccccc3Cl)on2)cc1	?	0%	1%	i
CC(O)(c1cccc(F)c1)c1nc(-c2ccccc2)cs1 (stereo unspecified)	i	?	?	i
COc1cc(NC(=O)CC(c2cccs2)N2Cc3ccccc3C2=O)cc(OC)c1OC (stereo unspecified)	i	nt	nt	i
CCOc1cc(NC(=O)c2ccco2)c(OCC)cc1NC(=O)COc1ccccc1C	?	6%	2%	15µM*
O=C(NCCc1ccccc1)c1ccc2c(c1)nc1n2CCOC1	i	nt	nt	i
CC(C)c1cc(=O)n2c(nc3ccccc32)[nH]1	i	-6%	-2%	i
SMILES	KB-V1 cytotox	HT1080NT lethal	HT1080 IDH1KD tx	KB-3-1 cytotox
Nc1[nH]nc2nc3ccccc3cc12	?	-25%	-9%	?
O=C(Cn1c(=O)n(-c2ccccc2Cl)c(=O)c2sc3ccccc3c21)N1CCCC1	i	nt	nt	i
C#CC[N+](C)(C)CCCCCCCCCCCC	i	10µM*	12µM*	2.1µM*
CC(C)COc1ccc2[nH]c3c(c2c1)CCCC3=O	0.18µM*	0%	-3%	0.92µM*
Cc1ccc(-c2csc(N3CCN(CCCn4c(-c5ccncc5)nc5ccccc54)CC3)n2)cc1	18µM*	?	?	?
CNc1ccc(Br)cc(C(=O)/C=C/c2ccc(OC)cc2)c1=O	?	0%	3%	?
OC[C@H]1O[C@@H](c2nc(-c3ccccc3Br)no2)[C@H](O)[C@@H]1O	?	10µM*	15µM*	7.3µM*
CCCCNC(=O)C(Sc1ccccc1)c1ccccc1 (stereo unspecified)	15µM*	4%	2%	i
CCCCNc1c(-c2ccc(OC)c(SC3CCCCC3)c2)nc2cc(C)ccn12	?	18µM*	?	?
COc1cc2nc(N(CCCN(C)C)C(=O)c3ccc(S(=O)(=O)N4CCc5ccccc54)cc3)sc2cc1OC	i	?	?	i
CCc1nnc(NC(=O)c2nc(S(=O)(=O)Cc3ccc(C)cc3)ncc2Cl)s1	?	18µM*	15µM*	16µM*!
OC(c1ccccc1)(c1nc(-c2ccc(Cl)cc2)cs1)C(F)(F)F (stereo unspecified)	i	16µM*	?	i
Oc1ccc(Cl)cc1C1=Nc2ccccc2N=C(c2ccccc2)C1	i	nt	nt	i
CCn1nc(C)cc1-c1nnc(SCC(=O)Nc2ccccc2)n1CCCOC	?	8%	10%	i
COc1cccc(NC(=O)c2ccco2)c1	i	7%	0%	i
CC1CC(C)CN(c2ccc(-n3cnnn3)cc2[N+](=O)[O-])C1 (stereo unspecified)	?	-5%	-9%	5.2µM*
NC(=O)c1ccsc1NC(=O)c1ccc(S(=O)(=O)N2CCCc3ccccc32)cc1	?	-19%	-20%	23µM*
Cc1ccc(C)c(CN2CCC(CNC(=O)Nc3ccc(Br)cc3F)CC2)c1	?	16µM*	?	?
c1ccc(-c2nn3c(Cn4nnc5ccccc54)nnc3s2)nc1	18µM*	-5%	21%	i
CCn1c(SCC(=O)Nc2ccc3c(c2)oc2ccccc23)nnc1-c1ccc(N)cc1	18µM*	?	?	?
Cc1ccc(CN(C(=O)COc2ccccc2Cl)c2ccccn2)o1	i	nt	nt	i
Cc1ccc(C)c(N2CCN(CCCNC(=O)c3ccc4nc(N5CCC(C)CC5)sc4c3)CC2)c1	?	nt	nt	21µM*
Cc1nn2c(NCCCN3CCOCC3)c3c(nc2c1-c1ccccc1)CCC3	?	-10%	-3%	i
COc1ccc(S(=O)(=O)N(CC(=O)Nc2ccc(OC)cc2OC)c2ccc(Cl)cc2)cc1	?	nt	nt	i
CC(C)c1ccc(S(=O)(=O)c2nnn3c2nc(N2CCOCC2)c2sccc23)cc1	i	nt	nt	i
CC(=O)c1sc2c(c1C)c(=O)n(-c1ccc(Cl)cc1)c(=O)n2Cc1ccc(Cl)cc1	?	nt	nt	i
